Laboratory results published in PubChem BioAssay (NCI).
“And” between values parts separate entries of the source, which are not always exact repeats. Identical values can stand only once. The panel holds about 83,000 compounds, 20% with a hit somewhere; the sample as a whole holds those more often.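 In brief: 96-well plates, 48 h treatment, single concentration, percent growth endpoint.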 The source made the active and inactive calls. The calls were made as follows: active = growth percent below 10; inactive = the rest.

Experiments:
Experiment in all cases: NCI-60 one-dose screen, 48 h (100 = growth as untreated, 0 = no growth, -100 = all killed)
Conditions in all cases: 10 µM unless noted
DU-145 prostate = tested on: DU-145 prostate
K-562 leukemia = tested on: K-562 leukemia
MALME-3M melanoma = tested on: MALME-3M melanoma
MDA-MB-231 breast = tested on: MDA-MB-231 breast
RXF 393 renal = tested on: RXF 393 renal
SF-268 CNS = tested on: SF-268 CNS
SF-295 CNS = tested on: SF-295 CNS
SF-539 CNS = tested on: SF-539 CNS
UACC-257 melanoma = tested on: UACC-257 melanoma
M14 melanoma = tested on: M14 melanoma

Measured: growth

COc1ccc(/C=N/NC(=O)CSc2nc(-c3cnccn3)cc(-c3cccs3)c2C#N)cc1OC
active: RXF 393 renal -12.9%
inactive: DU-145 prostate 100% | K-562 leukemia 95.5% | MALME-3M melanoma 69.1% | MDA-MB-231 breast 50.1% | SF-268 CNS 70.5% | SF-295 CNS 83.1% | SF-539 CNS 36.7% | UACC-257 melanoma 91.7% | M14 melanoma 77.5%

CC(=O)OC[C@@]12Oc3c(cccc3-c3ccc(O)c4c3O[C@]3(COC(C)=O)C(=C4O)C(=O)C[C@H](C)[C@@H]3OC(C)=O)C(O)=C1C(=O)C[C@H](C)[C@@H]2OC(C)=O
inactive: DU-145 prostate 20.7% | K-562 leukemia 11.6% | RXF 393 renal 11.9% | SF-268 CNS 17.2% | SF-539 CNS 18.4% | M14 melanoma 21.8%
active: MALME-3M melanoma -15.5% | MDA-MB-231 breast 5.9% | SF-295 CNS -21.9% | UACC-257 melanoma -8.95%

NC(=O)c1ncn2c(=O)n(CCF)nnc12
inactive: DU-145 prostate 38.6% | K-562 leukemia 26.7% | MALME-3M melanoma 72.8% | MDA-MB-231 breast 66.8% | RXF 393 renal 96.6% | SF-268 CNS 57.3% | SF-295 CNS 34.7% | SF-539 CNS 63.9% | UACC-257 melanoma 80.9% | M14 melanoma 33.9%

C/C(=N/N)c1nnn(-c2ccc(Br)cc2)c1C
inactive: DU-145 prostate 108% | K-562 leukemia 91.2% | MALME-3M melanoma 102% | MDA-MB-231 breast 101% | RXF 393 renal 103% | SF-268 CNS 97.8% | SF-295 CNS 94.2% | SF-539 CNS 93.1% | UACC-257 melanoma 105% | M14 melanoma 105%

CC1(C)CC[C@]23CC[C@]4(C)[C@H](CC[C@@H]5[C@@]6(C)CC[C@H](N)C(C)(C)[C@@H]6CC[C@]54C)[C@H]2[C@H]1OC3
inactive: MALME-3M melanoma 109% | MDA-MB-231 breast 30.1% | RXF 393 renal 38.1% | SF-268 CNS 80.9% | SF-295 CNS 78% | SF-539 CNS 74.1% | UACC-257 melanoma 98.9% | M14 melanoma 82.8%
active: DU-145 prostate -25.2% | K-562 leukemia -31.2%

COc1ccc(OC)c(CCn2cncc2-c2c[nH]c3ccc(Cl)cc23)c1
inactive: DU-145 prostate 60.5% | K-562 leukemia 15.8% | MALME-3M melanoma 45.9% | MDA-MB-231 breast 62.6% | RXF 393 renal 62.8% | SF-268 CNS 50.5% | SF-295 CNS 28.9% | SF-539 CNS 71.6% | UACC-257 melanoma 23% | M14 melanoma 48.4%

CC(C)=CCC[C@](C)(O)[C@H]1CC[C@]2(C)[C@@H]1CC[C@@H]1[C@@]3(C)CC[C@H](N)C(C)(C)[C@@H]3CC[C@]12C
active: K-562 leukemia -41.2%
inactive: DU-145 prostate 72.2% | MALME-3M melanoma 107% | MDA-MB-231 breast 85.4% | RXF 393 renal 53.2% | SF-268 CNS 86% | SF-295 CNS 93.2% | SF-539 CNS 87.9% | UACC-257 melanoma 94% | M14 melanoma 92.9%

COc1ccc(-c2cc(-c3ccc(N4CCOCC4)cc3)n3c(n2)nc2ccccc23)cc1OC
inactive: DU-145 prostate 91.2% | K-562 leukemia 68.9% | MALME-3M melanoma 93.3% | MDA-MB-231 breast 70.9% | RXF 393 renal 72.8% | SF-268 CNS 90.7% | SF-295 CNS 100% | SF-539 CNS 76.7% | UACC-257 melanoma 97.7% | M14 melanoma 93.1%

C#C[C@]1(O)CC[C@H]2[C@@H]3CC=C4c5sc(N6CCN(C)CC6)nc5CC[C@]4(C)[C@H]3CC[C@@]21C
inactive: DU-145 prostate 75.5% | MALME-3M melanoma 56.9% | MDA-MB-231 breast 62% | SF-268 CNS 52.4% | UACC-257 melanoma 61.5%
active: K-562 leukemia 0.102% | RXF 393 renal -22.1% | SF-295 CNS -39.8% | SF-539 CNS 7.74% | M14 melanoma -73.4%

Cc1ccc(/C=N/Nc2nc(Nc3ccccc3)nc(Nc3ccc(S(N)(=O)=O)cc3)n2)cc1
inactive: DU-145 prostate 65.1% | K-562 leukemia 56.8% | MALME-3M melanoma 91.8% | MDA-MB-231 breast 73.4% | SF-268 CNS 87.1% | SF-295 CNS 57.7% | SF-539 CNS 44.7% | UACC-257 melanoma 101% | M14 melanoma 72.8%
active: RXF 393 renal -2.59%

CCCCCCN1C=C/C(=C\C(=O)n2ccc3ccccc32)c2ccccc21
inactive: DU-145 prostate 74% | K-562 leukemia 31.8% | MALME-3M melanoma 70.6% | MDA-MB-231 breast 73% | RXF 393 renal 74.3% | SF-268 CNS 80.9% | SF-295 CNS 34.4% | SF-539 CNS 87% | UACC-257 melanoma 71.6% | M14 melanoma 78.5%

NC1[C@H]2CN(c3cnc(C(=O)Nc4cc(F)cc5cccnc45)cn3)C[C@@H]12 (stereo not given in full)
inactive: DU-145 prostate 76.4% | K-562 leukemia 15% | MALME-3M melanoma 57.5% | MDA-MB-231 breast 47.8% | RXF 393 renal 70.6% | SF-268 CNS 87.5% | SF-295 CNS 96.4% | SF-539 CNS 76.9% | UACC-257 melanoma 97.7% | M14 melanoma 79.3%

C#CCOc1ccccc1/C=N/Nc1nc(-c2ccc(Cl)cc2)cs1
inactive: DU-145 prostate 104% | K-562 leukemia 86.2% | MALME-3M melanoma 97.2% | MDA-MB-231 breast 86.4% | RXF 393 renal 102% | SF-268 CNS 98.9% | SF-295 CNS 109% | SF-539 CNS 89.5% | UACC-257 melanoma 102% | M14 melanoma 94%

O=c1[nH][nH]c(-c2ccc(F)cc2)c1-c1nc2ccccc2s1
inactive: DU-145 prostate 104% | K-562 leukemia 98.1% | MALME-3M melanoma 84% | MDA-MB-231 breast 85% | RXF 393 renal 99.7% | SF-268 CNS 98.1% | SF-295 CNS 103% | SF-539 CNS 94.8% | UACC-257 melanoma 107% | M14 melanoma 89.1%

O=C1C(SCc2ccccc2)=C(Cl)CN1c1ccc(Cl)cc1
inactive: DU-145 prostate 49.5% | K-562 leukemia 52.9% | MALME-3M melanoma 103% | MDA-MB-231 breast 101% | RXF 393 renal 107% | SF-268 CNS 108% | SF-295 CNS 102% | SF-539 CNS 97.9% | UACC-257 melanoma 97.2% | M14 melanoma 78%

COc1ccc(-c2cc(-c3ccc(N(C)C)cc3)n3c(n2)nc2ccccc23)cc1
inactive: DU-145 prostate 73.3% | K-562 leukemia 20.8% | MALME-3M melanoma 118% | MDA-MB-231 breast 75.2% | RXF 393 renal 86.5% | SF-268 CNS 76.9% | SF-295 CNS 48.6% | SF-539 CNS 82.6% | UACC-257 melanoma 58% | M14 melanoma 29.1%

Cc1ccc(C(=O)Nc2ccc(CNCCN3CCNCC3)c(C(F)(F)F)c2)cc1C#Cc1cnc2cccnn12
active: DU-145 prostate 6.09% | K-562 leukemia -22.2% | MALME-3M melanoma -70.8% | MDA-MB-231 breast -75.6% | RXF 393 renal -90.1% | SF-268 CNS -14.2% | SF-295 CNS -37.4% | SF-539 CNS -83% | UACC-257 melanoma -6.59% | M14 melanoma -64.6%

O=C(/C=C/c1csc(Br)n1)NO
active: K-562 leukemia 9.85% | MALME-3M melanoma 1% | RXF 393 renal -15.9% | SF-295 CNS 7.79%
inactive: DU-145 prostate 25% | MDA-MB-231 breast 34.1% | SF-268 CNS 57.6% | SF-539 CNS 35.4% | UACC-257 melanoma 22.3% | M14 melanoma 27.1%

C[C@@H]1OCC2(CCN(c3cnc(C(=O)Nc4cc(F)cc5cccnc45)cn3)CC2)[C@@H]1N
active: K-562 leukemia 8.84%
inactive: DU-145 prostate 77% | MALME-3M melanoma 53.1% | MDA-MB-231 breast 38.9% | RXF 393 renal 65.4% | SF-268 CNS 78.9% | SF-295 CNS 90.8% | SF-539 CNS 71.7% | UACC-257 melanoma 102% | M14 melanoma 81.5%

COC(=O)CCCNCCCn1ccc2cc(NCc3cccc(-c4ccccc4)c3C)ccc21
inactive: DU-145 prostate 86.2% | MALME-3M melanoma 75.2% | MDA-MB-231 breast 68.3% | RXF 393 renal 71.9% | SF-268 CNS 82.9% | SF-295 CNS 64.5% | SF-539 CNS 77.8% | UACC-257 melanoma 81.6% | M14 melanoma 68.1%
active: K-562 leukemia -1.36%

Brc1cc(-c2cc(-c3ccc4c(c3)OC=CO4)[nH]n2)cs1
inactive: DU-145 prostate 95.9% | K-562 leukemia 41.3% | MALME-3M melanoma 64% | MDA-MB-231 breast 81.2% | RXF 393 renal 93.7% | SF-268 CNS 90.1% | SF-295 CNS 79.1% | SF-539 CNS 85.2% | UACC-257 melanoma 101% | M14 melanoma 83.3%

O=S(=O)(NCCCNc1nccc(-c2[nH]c(-c3ccccc3)nc2-c2ccc(F)c(O)c2)n1)c1cccc2ccccc12
inactive: DU-145 prostate 61.5% | K-562 leukemia 23.3% | MALME-3M melanoma 32.8% | MDA-MB-231 breast 77.2% | RXF 393 renal 75.4% | SF-268 CNS 75.3% | SF-295 CNS 45.7% | SF-539 CNS 93.7% | UACC-257 melanoma 44.1% | M14 melanoma 29.4%

Clc1ccc2[nH]cc(-c3cncn3CCc3ccc4c(c3)OCO4)c2c1
inactive: DU-145 prostate 86.3% | K-562 leukemia 48.8% | MALME-3M melanoma 75.5% | MDA-MB-231 breast 65.8% | RXF 393 renal 54.7% | SF-268 CNS 66.5% | SF-295 CNS 58.4% | SF-539 CNS 83.8% | UACC-257 melanoma 57.5% | M14 melanoma 78.8%

CN1CCN(c2ccc(Nc3nc(NCCNS(=O)(=O)c4ccc(Cl)cc4)c4sccc4n3)cc2)CC1
inactive: DU-145 prostate 98.2% | MALME-3M melanoma 105% | MDA-MB-231 breast 95% | RXF 393 renal 41.2% | SF-268 CNS 70% | SF-295 CNS 97.9% | SF-539 CNS 85.5% | UACC-257 melanoma 87.5% | M14 melanoma 102%
active: K-562 leukemia 9.68%

COc1cc(-c2nc(-c3ccccc3)[nH]c2-c2ccnc(NCCCNS(=O)(=O)c3ccc(C(F)(F)F)cc3)n2)ccc1Cl
inactive: DU-145 prostate 52.6% and 59.5% | K-562 leukemia 18% and 23.5% | MALME-3M melanoma 102% and 62.4% | MDA-MB-231 breast 57% and 55.8% | RXF 393 renal 18.5% and 16.3% | SF-268 CNS 37.9% and 49% | SF-295 CNS 13.4% and 22.6% | SF-539 CNS 65.6% and 55.5% | UACC-257 melanoma 64.2% and 51.2% | M14 melanoma 18.7%
